In PubChem BioAssay (NCATS):
Values joined by “and” are separate entries in the source; they are usually repeats but may differ in a detail not shown here. Identical values can stand only once. Results filed as inconclusive are left out. Active and inactive are the calls of the source. Calls come from the whole dose curve; as a rule, active = well fitted curve in the direction sought with a large enough effect; inconclusive = small, poorly fitted or top-dose-only effect, or another doubt; inactive = no such curve, though single readings can be large; an effect the other way counts as inactive or inconclusive. Non-standard residues stand in square brackets, D forms with d. Residues, ends and D or L forms follow the SMILES beside them. *: point of attachment. Sta = CC(C)C[C@H](N)[C@@H](O)CC(=O)O; Isovaleryl = CC(C)CC(=O)*

Experiments:
[1] = qHTS of pediatric cancer cell lines to identify multiple opportunities for drug repurposing: Primary screen for MG 63 (6-TG R) cells (AID 1347105); note: nearly all actives have a fitted effect of over 50% in size; note: potency is the fitted concentration of half-maximal effect
How it was run: (§1)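 500-1,000 cells/well; 5 h pre-incubation 37 °C/5% CO2; compound pinned; 48 h; CellTiter-Glo, 15 min RT; luminescence. MIPE 11-pt from 0.78 nM, NPC 8-pt from 0.59 nM final. Bortezomib 2.3 µM final as positive control.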

[2] = qHTS of pediatric cancer cell lines to identify multiple opportunities for drug repurposing: Primary screen for control Hh wild type fibroblast cells (AID 1347106);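 note: series mostly up to about 46 µM; a drop in luminescence marks cytotoxicity and a rise apparent proliferation; nearly all actives have a fitted effect of over 55% in size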
How it was run: (§2)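 Cells (500-1,000/well) in growth media were settled 5 h at 37 degrees C, then given compounds for 48 h. Viability was read as CellTiter-Glo luminescence. Primary runs used MIPE at 11 points (0.78 nM-46 µM) and NPC at 8 points (0.59 nM-46 µM); follow-ups used 11 points.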

[3] = qHTS of pediatric cancer cell lines to identify multiple opportunities for drug repurposing: Primary screen for Rh30 cells (AID 1347107); note: nearly all actives have a fitted effect of over 75% in size; note: potency is the fitted concentration of half-maximal effect
How it was run: as §2

[4] = qHTS of pediatric cancer cell lines to identify multiple opportunities for drug repurposing: Primary screen for Rh41 cells (AID 1347108); note: nearly all actives have a fitted effect of over 70% in size; note: potency is the fitted concentration of half-maximal effect
How it was run: as §1

[5] = qHTS of pediatric cancer cell lines to identify multiple opportunities for drug repurposing: Confirmatory screen for A673 cells (AID 1347110);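 note: cells exposed to compound for 48 h before the viability read; nearly all actives have a fitted effect of over 65% in size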; note: potency is the fitted concentration of half-maximal effect
How it was run: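 Concentration-response curves came straight from titrations: 11 points (0.78 nM to 46 µM) for MIPE and several concentrations (0.59 nM to 46 µM) for NPC in primary, 11 points in follow-up. Readout: ATP luminescence at 48 h.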

[6] = qHTS of pediatric cancer cell lines to identify multiple opportunities for drug repurposing: Confirmatory screen for SK-N-MC cells (AID 1347111);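 note: cells exposed to compound for 48 h before the readout; nearly all actives have a fitted effect of over 70% in size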; note: potency is the fitted concentration of half-maximal effect
How it was run: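 Metabolically active cells were quantified by ATP-dependent luminescence (CellTiter-Glo, 15 min at room temperature) following 48 h treatment. Cells had been plated at 500-1,000 per well and settled for 5 h beforehand.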

[7] = qHTS of pediatric cancer cell lines to identify multiple opportunities for drug repurposing: Confirmatory screen for BT-12 cells (AID 1347112); note: nearly all actives have a fitted effect of over 55% in size; note: potency is the fitted concentration of half-maximal effect
How it was run: as §2

[8] = qHTS of pediatric cancer cell lines to identify multiple opportunities for drug repurposing: Confirmatory screen for DAOY cells (AID 1347114); note: nearly all actives have a fitted effect of over 65% in size; note: potency is the fitted concentration of half-maximal effect
How it was run: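 Viability measured as metabolically active cells via CellTiter-Glo luminescence following 48 hours of compound exposure, 11-point dilutions in confirmatory testing. 500-1,000 cells/well plated 5 hours before dosing; controls were DMSO and 2.3 µM bortezomib.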

[9] = qHTS of pediatric cancer cell lines to identify multiple opportunities for drug repurposing: Confirmatory screen for NB1643 cells (AID 1347109); note: nearly all actives have a fitted effect of over 45% in size; note: potency is the fitted concentration of half-maximal effect
How it was run: as §2

[10] = qHTS of pediatric cancer cell lines to identify multiple opportunities for drug repurposing: Confirmatory screen for LAN-5 cells (AID 1347113); note: nearly all actives have a fitted effect of over 65% in size; note: potency is the fitted concentration of half-maximal effect
How it was run: as §2

Measured: Potency

Cc1cc(O)c2c(c1)C(=O)c1cc(O)cc(O)c1C2=O
inactive: [1] | [2]

CC(C)c1ccc2oc3nc(N)c(C(=O)O)cc3c(=O)c2c1
inactive: [1] | [2] | [3] | [4]

CC1=C(C(=O)O)N2C(=O)[C@@H](NC(=O)[C@H](N)C3=CCC=CC3)[C@H]2SC1
inactive: [1] | [2] | [3] | [4]

CCCS(=O)c1ccc2nc(NC(=O)OC)[nH]c2c1 (stereo not drawn)
inactive: [2]
active: [1] 13.3 µM and 18.7 µM

COC1=C(OC)C(=O)C(CCCCCCCCCCO)=C(C)C1=O
inactive: [1] | [2] | [3] | [4]

CCCCCCCCCCCCCCCCCCCCCCO
inactive: [1] | [2] | [3] | [4]

N[C@@H](Cc1cc(I)c(Oc2cc(I)c(O)c(I)c2)c(I)c1)C(=O)O
inactive: [1] | [2] | [3] | [4]

CCOC(=O)C(C)Oc1cccc2c(=O)n(CC(=O)Nc3ccc4c(c3)OCCO4)ccc12 (stereo not drawn)
inactive: [1] | [2] | [3] | [4]

Nc1cc(C(Cl)=C(Cl)Cl)c(S(N)(=O)=O)cc1S(N)(=O)=O
inactive: [1] | [2] | [3] | [4]

NS(=O)(=O)c1cc(C(=O)O)c(NCc2ccco2)cc1Cl
inactive: [1] | [2] | [3] | [4]

O=C1CCc2ccc(OCCCCN3CCN(c4cccc(Cl)c4Cl)CC3)cc2N1
inactive: [1] | [2] | [3] | [4]

CN(c1nccc(=O)[nH]1)C1CCN(c2nc3ccccc3n2Cc2ccc(F)cc2)CC1
inactive: [1] | [2] | [3] | [4]

O=Nc1c(-c2c(O)[nH]c3cc(Br)ccc23)[nH]c2ccccc12
inactive: [2]
active: [1] 18.7 µM | [3] 18.7 µM | [4] 14.8 µM

COCCCOc1ccnc(CS(=O)c2nc3ccccc3[nH]2)c1C (stereo not drawn)
inactive: [1] | [2] | [3] | [4]

C[C@H](Cn1cnc2c(N)ncnc21)OCP(=O)(O)O
inactive: [1] | [2] | [3] | [4]

COc1cc(OC)c(C(=O)CCCN2CCCC2)c(OC)c1
inactive: [1] | [2] | [3] | [4]

CNC[C@@H](O)[C@@H](O)[C@H](O)[C@H](O)CO
inactive: [1] | [2] | [3] | [4]

CCC(C)(Oc1ccc(C2(c3ccc(OC(C)(CC)C(=O)O)cc3)CCCCC2)cc1)C(=O)O (stereo not drawn)
inactive: [1] | [2] | [3] | [4]

COCCCN1CCC(NC(=O)c2cc(Cl)c(N)c3c2OCC3)CC1
inactive: [1] | [2] | [3] | [4]

CC1(C)CCC(C)(C)c2cc(NC(=O)c3ccc(C(=O)O)cc3)ccc21
inactive: [1] | [2] | [3] | [4]

Cc1ccc(S(=O)(=O)NC(=O)NN2CC3CCCC3C2)cc1 (stereo not drawn)
inactive: [1] | [2] | [3] | [4]

C=CCc1cc(OC)c(O)c(C(=O)NCCO)c1
inactive: [1] | [2] | [3] | [4]

CCOC(=O)C1=C(O)C(=O)N(Cc2ccccc2)C1
inactive: [1] | [2] | [3] | [4]

Oc1ccc(OCc2ccccc2)cc1
inactive: [1] | [2] | [3] | [4]

O=C(OC1C[C@H]2CC[C@@H](C1)[N+]21CCCC1)C(O)(c1ccccc1)c1ccccc1 (stereo partly drawn)
inactive: [1] | [2] | [3] | [4]

CC(=O)NC[C@H]1CN(c2ccc(N3CCOCC3)c(F)c2)C(=O)O1
inactive: [1] | [2] | [3] | [4]

CCC[C@@H]1C[C@@H](C(=O)N[C@@H]([C@H]2O[C@H](SC)[C@H](O)[C@@H](O)[C@H]2O)[C@@H](C)O)N(C)C1
inactive: [1] | [2] | [3] | [4]

CC(C)Oc1ccc2c(=O)c(-c3ccccc3)coc2c1
inactive: [1] | [2] | [3] | [4]

CC(C)(S)[C@@H](N)C(=O)O
inactive: [1] | [2] | [3] | [4]

COc1ccc(C2(C#N)CCC(C(=O)O)CC2)cc1OC1CCCC1 (stereo not drawn)
inactive: [1] | [2] | [3] | [4]

Cc1ccc(C)c(OCCCC(C)(C)C(=O)O)c1
inactive: [1] | [2] | [3] | [4]

CN1C(C(=O)Nc2ccccn2)=C(O)c2sccc2S1(=O)=O
inactive: [1] | [2] | [3] | [4]

COc1c2occc2cc2ccc(=O)oc12
inactive: [1] | [2] | [3] | [4]

CC1Cc2ccccc2N1NC(=O)c1ccc(Cl)c(S(N)(=O)=O)c1 (stereo not drawn)
inactive: [1] | [2] | [3] | [4]

N=C(N)c1ccc2cc(OC(=O)c3ccc(N=C(N)N)cc3)ccc2c1
inactive: [1] | [2] | [3] | [4]

O=c1oc2cc(O)ccc2s1
inactive: [1] | [2] | [3] | [4]

Cc1c(OCC(F)(F)F)ccnc1CS(=O)c1nc2ccccc2[nH]1 (stereo not drawn)
inactive: [1] | [2] | [3] | [4]

COc1cc2c(cc1OC)C1CC(=O)C(CC(C)C)CN1CC2 (stereo not drawn)
inactive: [1] | [2] | [3] | [4]

Nc1cccc2c1CN(C1CCC(=O)NC1=O)C2=O (stereo not drawn)
inactive: [1] | [2] | [3] | [4]

O=C(O)c1cc(=O)c2c(OCC(O)COc3cccc4oc(C(=O)O)cc(=O)c34)cccc2o1
inactive: [1] | [2] | [3] | [4]

Clc1ccc(C(Cn2ccnc2)OCc2c(Cl)cccc2Cl)c(Cl)c1 (stereo not drawn)
inactive: [1] | [2] | [3] | [4]

O=C(c1ccccc1)c1ccc2n1CCC2C(=O)O (stereo not drawn)
inactive: [1] | [2] | [3] | [4]

CCCCN(CCCC)CCC(O)c1cc2c(Cl)cc(Cl)cc2c2cc(C(F)(F)F)ccc12 (stereo not drawn)
inactive: [1] | [2] | [3] | [4]

Clc1ccc(C(Cn2ccnc2)OCc2ccc(Sc3ccccc3)cc2)c(Cl)c1 (stereo not drawn)
inactive: [1] | [2] | [3] | [4]
active: [5] 1.17 µM | [6] 18.5 µM | [7] 29.3 µM | [8] 18.5 µM

Nc1nc(OCc2ccccc2)c2[nH]cnc2n1
inactive: [1] | [2] | [3] | [9] | [5] | [6]

Cc1ccc(NC(=O)c2ccc(CN3CCN(C)CC3)cc2)cc1Nc1nccc(-c2cccnc2)n1
inactive: [1] | [2] | [3] | [4] | [9] | [5]
active: [8] 16.5 µM

Nc1ncn([C@H]2C[C@H](O)[C@@H](CO)O2)c(=O)n1
inactive: [1] | [2] | [3] | [4] | [9] | [5] | [7] | [10] | [8]

O=C(O)c1cccnc1Nc1cccc(C(F)(F)F)c1
inactive: [1] | [2] | [3] | [4]

Nc1ccc(S(N)(=O)=O)cc1
inactive: [1] | [2] | [3] | [4]

O=C(NCCO[N+](=O)[O-])c1cccnc1
inactive: [1] | [2] | [3] | [4]

COc1cc2nc(N3CCN(C(=O)C4CCCO4)CC3)nc(N)c2cc1OC (stereo not drawn)
inactive: [1] | [2] | [3] | [4]

CCOC(=O)C1=C[C@@H](OC(CC)CC)[C@H](NC(C)=O)[C@@H](N)C1
inactive: [1] | [2] | [3] | [4]

O=C(NCC1CCCCN1)c1cc(OCC(F)(F)F)ccc1OCC(F)(F)F (stereo not drawn)
active: [5] 1.31 µM | [6] 7.37 µM
inactive: [1] | [2] | [3] | [4] | [10] | [8]

CC(S)C(=O)NCC(=O)O (stereo not drawn)
inactive: [1] | [2] | [3] | [4] | [9] | [7] | [10]

COc1ccc2cc([C@H](C)C(=O)O)ccc2c1
inactive: [1] | [2] | [3] | [4]

Nc1ccn([C@@H]2O[C@H](CO)[C@@H](O)C2O)c(=O)n1 (stereo partly drawn)
inactive: [1] | [2] | [3] | [4] | [9] | [7] | [10] | [8]
active: [5] 16.5 µM

O=C(O)c1cn(-c2ccc(F)cc2)c2cc(N3CCNCC3)c(F)cc2c1=O
inactive: [1] | [2] | [3] | [4]

Cc1cc(=O)oc2cc(O)ccc12
inactive: [1] | [2] | [3] | [4]

Clc1ccc2c(N3CCN(CCCN4CCN(c5ccnc6cc(Cl)ccc56)CC4)CC3)ccnc2c1
inactive: [1] | [2] | [3] | [4]

NNc1nncc2ccccc12
inactive: [1] | [2] | [3] | [4]

CCOc1cc(CC(=O)N[C@@H](CC(C)C)c2ccccc2N2CCCCC2)ccc1C(=O)O
inactive: [1] | [2] | [3] | [4] | [9] | [7] | [10] | [8]

C[C@]12CCC(=O)C=C1CC[C@@H]1[C@H]2[C@@H](O)C[C@@]2(C)[C@H]1CC[C@]2(O)C(=O)CO
inactive: [1] | [2] | [3] | [4] | [9] | [5] | [7] | [10] | [8]

CC(C)CC(=O)N[C@H](C(=O)N[C@H](C(=O)N[C@@H](CC(C)C)[C@@H](O)CC(=O)N[C@@H](C)C(=O)N[C@@H](CC(C)C)[C@@H](O)CC(=O)O)C(C)C)C(C)C (Isovaleryl-VV[Sta]A[Sta]-OH)
inactive: [1] | [2] | [3] | [4] | [8]
active: [9] 16.5 µM | [5] 1.47 µM | [6] 5.22 µM

Clc1ccc(C(Cn2ccnc2)OCc2ccsc2Cl)c(Cl)c1 (stereo not drawn)
active: [9] 14.7 µM | [5] 20.8 µM | [6] 11.7 µM | [7] 16.5 µM | [10] 20.8 µM
inactive: [1] | [2] | [3] | [4]

CC1(C)C(=O)N(CCN2CCC(C(=O)c3ccc(F)cc3)CC2)c2ccccc21
inactive: [1] | [2] | [3] | [4] | [10] | [8]
active: [6] 3.29 µM

CC[C@]1(O)C[C@H]2CN(CCc3c([nH]c4ccccc34)[C@@](C(=O)OC)(c3cc4c(cc3OC)N(C=O)[C@H]3[C@@](O)(C(=O)OC)[C@H](OC(C)=O)[C@]5(CC)C=CCN6CC[C@]43[C@@H]65)C2)C1
inactive: [2] | [3] | [4]
active: [1] 0.0335 µM | [9] 10.4 nM and 1.04 µM | [5] 14.7 nM and 18.5 nM | [6] 23.3 nM and 104 nM | [7] 36.9 nM and 208 nM | [10] 58.5 nM and 827 nM | [8] 82.7 nM and 92.8 nM
